Measurements from PubChem BioAssay AID651703 (Broad Institute, 2012).
Among all 1,200 compounds or so, about 970 (81%) were called active. The rule behind the calls is not given here. The set was probably picked from earlier hits. These entries were drawn from the full list. Results with a measured potency or affinity are listed apart.

These compounds were tested against Transforming acidic coiled-coil-containing protein 3 (Homo sapiens) (UniProt Q9Y6A5) (assay: ARNT/TACC3 interaction disruptors, potency, confirmation, biochemical, AlphaScreen, cherry-picked samples (AID 651703;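 note: TACC3 partner is the GST-tagged E629A mutant dimer; hits lower the signal meaning they disrupt ARNT binding to TACC3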)). Settings: AlphaScreen His-ARNT PAS-B / GST-TACC3 binding, luminescence; series mostly up to 68 µM; activity change, negative = inhibition: at the top concentration.

Activity change, negative = inhibition, inactive:
O=C(C[C@H]1CC[C@@H](NC(=O)c2ccccc2)[C@H](CO)O1)Nc1ccc(-c2ccccc2)cc1 -7.06%
O=C(C[C@@H]1CC[C@@H](NC(=O)c2ccccc2)[C@H](CO)O1)Nc1ccc(-c2ccccc2)cc1 -7.97%
O=C(N[C@H]1CC[C@@H](CCn2cc(-c3ccccc3)nn2)O[C@@H]1CO)c1cnccn1 -5.38%
CN1CCC(n2[nH]c(-c3ccccc3)c(Cc3ccccc3)c2=O)CC1 -10.5%
C[C@H]1CN([C@@H](C)CO)C(=O)c2cc(C#Cc3ccccn3)cnc2O[C@@H]1CN(C)Cc1ccccc1 -12.5%
CC(C)NC(=O)Nc1ccc2c(c1)CC(=O)N([C@H](C)CO)C[C@H](C)[C@H](CN(C)S(=O)(=O)c1cccs1)O2 -14.9%
COc1ccc(CN(C)C[C@@H]2Oc3ccc(NC(=O)Cn4cnnn4)cc3C(=O)N([C@@H](C)CO)C[C@H]2C)cc1 -9.62%
C[C@@H]1CN([C@@H](C)CO)C(=O)c2cc(NC(=O)CCN3CCOCC3)ccc2O[C@@H]1CN(C)Cc1ccncc1 -3.85%
CC(C)NC(=O)N(C)C[C@H]1Oc2ccc(N(C)C)cc2CC(=O)N([C@@H](C)CO)C[C@@H]1C 0.668%
C[C@H](CO)N1C[C@H](C)[C@H](CN(C)C(=O)NC2CCCCC2)Oc2ccc(NS(=O)(=O)c3cccs3)cc2CC1=O -6.44%
COc1ccc(-c2cnc3c(c2)C(=O)N([C@H](C)CO)C[C@@H](C)[C@H](CN(C)Cc2cccnc2)O3)cc1 -5.95%
Cc1cc(C)n2nc(-c3cccc(Br)c3)cc2n1 0.525%
N/C(=N\NS(=O)(=O)c1ccccc1Cl)c1ccccn1 -23%
S=c1[nH]nc(-c2cc3c(s2)-c2ccccc2CC3)o1 -31.4%
COc1cc2c(cc1OC)-c1cc(Nc3cccc(C)c3)nc(=O)n1CC2 5.52%
O=C(NCCc1ccccc1)c1ccc(=O)[nH]c1 -5.64%
NS(=O)(=O)c1ccc(CCNC(=O)COC(=O)c2ccc([N+](=O)[O-])o2)cc1 -30.5%
O=C(COC(=O)c1ccc([N+](=O)[O-])o1)NCc1ccccc1 -21.1%
NC(=O)CC(NC(=O)c1ccccc1)c1ccc(NCc2ccccn2)c([N+](=O)[O-])c1 (stereo not drawn) -13.6%
COc1cc(/C=N/NC(=O)CSc2n[nH]c(=O)[nH]c2=O)cc(OC)c1O -11%
O=C(c1cc(-c2ccccc2)on1)N1CCC(N2CCOCC2)CC1 -4.7%
O=C(c1cc(-c2ccccc2)on1)N1CCC(CO)CC1 -1.3%
Cc1[nH]c(=O)[nH]c(=O)c1/C=N/NC(=O)[C@H](C)NC(=O)OC(C)(C)C -1.1%
COc1ccc(-c2nnc(SCC(=O)NC3CC3)o2)cc1 -3.22%
COC(=O)C[C@@H]1CC[C@@H](NS(=O)(=O)c2ccc(OC)cc2)[C@H](CO)O1 -0.059%
Cc1[nH]cnc1CN1CCc2c(c3ccccc3n2C)C1=O -21.6%
COc1ccc(C(=O)Nc2nc3ccccc3[nH]2)cc1S(=O)(=O)N1CCOCC1 -27.7%
CCOc1cc2nc(-c3ccc(OC)c(OC)c3)nc(NCCCN3CCOCC3)c2cc1OC -5.91% [at 35 µM]
O=C(NCCN1CCOCC1)c1cc(-c2ccccc2)on1 -3.9%
O=C(NCCCN1CCOCC1)c1cc(-c2ccccc2)on1 6.12%
C#CCOCCOCCOCCNc1nc(N2CCN(C(=O)[C@H](CCCCN)n3cc([C@@H](N)CC(N)=O)nn3)CC2)nc(N2CCN(C(=O)[C@H](CCCCN)n3cc([C@@H](N)CC(N)=O)nn3)CC2)n1 -22%
C#CCOCCOCCOCCNc1nc(N2CCN(C(=O)Cn3cc(CCCCN)nn3)CC2)nc(N2CCN(C(=O)[C@H](CCCCN)n3cc(CCCC)nn3)CC2)n1 -8.06%
C#CCOCCOCCOCCNc1nc(N2CCN(C(=O)C([C@@H](C)O)n3cc([C@@H](N)CCCCN)nn3)CC2)nc(N2CCN(C(=O)C([C@@H](C)O)n3cc([C@@H](N)CCCCN)nn3)CC2)n1 (stereo partly drawn) -11%
C#CCOCCOCCOCCNc1nc(N2CCN(C(=O)[C@H](CCC(=O)O)n3cc([C@@H](N)CCCCN)nn3)CC2)nc(N2CCN(C(=O)[C@H](CCCCN)n3cc([C@@H](N)CC(N)=O)nn3)CC2)n1 -14.6%
CCOc1cc(C(=O)NC2CC(C)(C)NC(C)(C)C2)cc(OCC)c1OCC -3.7%
c1ccc(CN2CCN(CCCNc3ccc4nnc(-c5ccccc5)n4n3)CC2)cc1 -28.4%
Oc1cccc(CN2CCOCC2)c1O -3.34%
COc1ccc(C(=O)NNC(=O)Cc2coc3cc(OC)ccc23)cc1 -12.1%
CCN(/N=C/c1ccccc1)c1cc(=O)n(C)c(=O)[nH]1 -29.9%
O=C(Nc1ccccc1)N1CCCCN2[C@H](C1)[C@H](c1ccc(C#CC3CC3)cc1)[C@@H]2CO -25.8%
O=C(NCCCn1ccnc1)c1cc(-c2ccccc2)on1 -3.75%
CC(C)(C)c1cc(C(=O)NCCCn2ccnc2)cc(C(C)(C)C)c1 -17.3%
COc1ccc(-c2cnc3c(c2)C(=O)N([C@H](C)CO)C[C@H](C)[C@H](CN(C)Cc2cccnc2)O3)cc1 -2.08%
O=C(O)C1C2C=CC(C2)C1C(=O)NCCCn1ccnc1 (stereo not drawn) -5.06%
CN(c1ccc(C(=O)N2CCc3ccccc3C2)cc1)S(C)(=O)=O -30.6%
O=C(C1CC1)N1CCc2cc(Br)cc(S(=O)(=O)NCc3ccccn3)c21 -4.26%
CO[C@H]1CN(C)C(=O)c2cc(NS(=O)(=O)CC(F)(F)F)ccc2OC[C@H](C)N(Cc2cccnc2)C[C@@H]1C -3.73%
O=C(Nc1ccc(Br)cn1)c1cccc(C(=O)Nc2ccc(Br)cn2)c1 -24.4%
O=C(NC1Cc2ccccc2C1)c1cc(-c2ccccc2)on1 -0.19%
c1c[nH]c(CN2CCN(Cc3ncc[nH]3)CC2)n1 -24%
CC1(C)CC(=O)C=C(Nc2ccccc2N)C1 13.5%
O=c1[nH]cnc2c1C(c1ccccc1[N+](=O)[O-])c1c(nc[nH]c1=O)O2 -10.3%
O=C(NCCCCO)c1cc(-c2ccccc2)on1 -1.85%
O=C1CN(C(=O)COC(=O)c2ccc([N+](=O)[O-])o2)c2ccccc2N1 -18.7%
O=C(O)c1c[nH]c2c([N+](=O)[O-])cccc2c1=O -5.07%
O=C(N/N=C/c1c(Cl)nc2ccccn2c1=O)c1cccnc1 -20.1%
C[C@H](CO)N1C[C@H](C)[C@@H](CN(C)C(=O)Nc2ccc(C(F)(F)F)cc2)Oc2ncc(C3=CCCC3)cc2C1=O -28.6%
O=C(Nc1cnc2ccccc2c1)c1cc(-c2ccccc2)on1 -3.86%
CCOC(=O)N1CCN(C(=O)CSc2ccc3nnc(-c4ccccn4)n3n2)CC1 -23.3%
O=C(Nc1cccc(F)c1)c1cccnc1NCCc1ccccc1 -12.3%
Cc1ccc(C2=CSC3=NS(=O)(=O)CCN23)cc1 -17.9%
O=C(Nc1ccc2nc(-c3ccccn3)[nH]c2c1)C1CCCCC1 -26.6%
O=C(NN=C1CCCC1)c1ccc(O)cc1O -19%
